Source: PubChem
The list is not random: actives were taken first. Their share in the collection is about 3.4%.
GPR151 activ = activates the human receptor GPR151. PathHunter beta-arrestin GPR151 cells, luminescence. 650,000 tested, 1% active. activation, % at 11.2 µM; in the data active = activation above about 4.9%
FBW7 activator = activators of human E3 ligase FBW7; Q969H0; AlphaScreen FBW7–phospho-cyclin E peptide binding, activator screen; normalized activity (activation), % at 26.1 µM; 650,000 tested, 0.13% active; AID 1259310; in the data active = normalized activity above about 1.9%;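 also: purified mutant Fbw7 with reduced substrate affinity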
Target sequence (Q969H0 whole entry, looked up): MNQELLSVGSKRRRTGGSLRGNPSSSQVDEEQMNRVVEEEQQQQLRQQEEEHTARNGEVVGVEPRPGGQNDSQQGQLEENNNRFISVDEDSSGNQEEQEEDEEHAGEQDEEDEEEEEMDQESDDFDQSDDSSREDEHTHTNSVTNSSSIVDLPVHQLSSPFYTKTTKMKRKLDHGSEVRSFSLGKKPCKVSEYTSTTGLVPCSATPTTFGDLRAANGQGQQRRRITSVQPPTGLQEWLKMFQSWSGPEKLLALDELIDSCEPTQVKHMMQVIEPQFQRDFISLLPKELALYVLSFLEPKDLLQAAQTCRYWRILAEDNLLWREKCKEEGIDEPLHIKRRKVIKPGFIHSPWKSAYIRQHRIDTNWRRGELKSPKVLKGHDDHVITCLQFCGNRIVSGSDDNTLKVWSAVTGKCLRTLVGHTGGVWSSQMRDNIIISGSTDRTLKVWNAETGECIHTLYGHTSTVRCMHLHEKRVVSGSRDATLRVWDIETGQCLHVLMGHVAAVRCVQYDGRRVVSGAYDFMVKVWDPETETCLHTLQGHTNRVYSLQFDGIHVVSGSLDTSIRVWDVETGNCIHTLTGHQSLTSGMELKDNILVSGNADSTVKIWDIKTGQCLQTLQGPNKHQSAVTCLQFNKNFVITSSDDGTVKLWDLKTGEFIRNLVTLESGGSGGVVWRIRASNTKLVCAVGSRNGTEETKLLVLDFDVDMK
MITF primary = human MITF inhibition, primary screen; O75030; AlphaScreen MITF homodimerization, bead proximity signal; inhibition, % at 2.6 µM; 650,000 tested, 0.91% active; in the data active = inhibition above about 50%
TEAD-YAP block = TEAD-YAP interaction inhibition | inhibition, % at 9.12 µM | HEK-TIYL cells, TEAD-Gal4/YAP UAS-luciferase luminescence | 640,000 tested, 1.4% active; in the data active = inhibition above about 32%
MITF inh conf = confirmation of human MITF inhibitors. shares compounds with MITF primary. AlphaScreen MITF homodimerization, biotin/His-MITF beads. inhibition, % at 2.6 µM. 4,700 tested, 16% active. AID 1259372;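 active = inhibition above a cutoff derived from the DMSO control wells, cut at about 28% in these data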;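 also: inhibitors lower the bead chemiluminescence by keeping MITF from dimerizing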
AlphaScreen DR = optically interferes with AlphaScreen signal in dose response; shares compounds with MITF primary; AlphaScreen optical interference counterscreen, cell-free; IC50, µM; 480 tested, 6% active; call rule not given here
AlphaScreen intf2 = optically interferes with AlphaScreen signal | shares compounds with MITF primary | LysRS AlphaScreen counterscreen, signal interference, triplicate | inhibition, % at 2.6 µM | 4,700 tested, 7.6% active | AID 1259376;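 active = inhibition above a cutoff derived from the DMSO control wells, cut at about 30% in these data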
Each line names hits and unclear results; the compound was inactive in the other large screens (follow-up assays come after a bar, where shown).

COC1CC(O[C@H]2CC[C@]3(C=O)C4CC[C@]5(C)C(C6=CC(=O)OC6)CC[C@]5(O)C4CC[C@]3(O)C2)OC(C)C1O (some centres not stated)	TEAD-YAP block 101
CC(C)c1ccc(NC(=O)CCc2nc(C3=CCN(C)CC3)no2)cc1	none
Cc1ccccc1CN1CCN(C(C)C)CC1	MITF primary 78 | MITF inh conf inactive | AlphaScreen intf2 inactive
CN1CC=C(c2noc(CCC(=O)Nc3ccc(Cl)cc3)n2)CC1	MITF primary 73 | MITF inh conf 68 | AlphaScreen intf2 46
O=C(Nc1ccc(Cl)c(Cl)c1)c1cccn(Cc2ccccc2Cl)c1=O	none
C[C@@H]1O[C@@H](O[C@H]2C[C@@H](O)[C@]3(CO)C4C(CC[C@]3(O)C2)[C@@]2(O)CC[C@H](C3=CC(=O)OC3)[C@@]2(C)C[C@H]4O)[C@H](O)[C@H](O)[C@H]1O (some centres not stated)	TEAD-YAP block 99
COc1cccc(CN2CCN(Cc3ccccc3)CC2)c1OC	MITF primary 69 | MITF inh conf inactive | AlphaScreen intf2 inactive
CCOc1ccc(CN2CCN(Cc3ccccc3C)CC2)cc1	MITF primary 64 | MITF inh conf inactive | AlphaScreen intf2 inactive
COc1ccccc1CN1CCN(Cc2ccc(Cl)cc2)CC1	MITF primary 73.0 | MITF inh conf inactive | AlphaScreen intf2 inactive
COc1ccc(CN2CCN(Cc3ccc(Br)cc3)CC2)cc1Br	none
O=C(c1ccccc1)C(CN1CCCC1)c1ccccc1 (configuration not stated)	TEAD-YAP block 54
COc1cc(CN2CCN(C(=O)COc3ccccc3)CC2)cc(OC)c1OC	none
COc1ccc(-c2[nH]nc3c2C(c2ccc(O)cc2)C(C#N)=C(N)O3)cc1OC (configuration not stated)	none
CN1CCC2(C1)Oc1ccccc1O2	MITF primary 55 | MITF inh conf inactive | AlphaScreen intf2 inactive
COc1cc(CN2CCNCC2)cc2c1OCO2	none
Cc1ccc(CN2CCN(Cc3ccc(Cl)cc3)CC2)cc1	MITF primary 83 | MITF inh conf inactive | AlphaScreen intf2 inactive
CCC(C)N1CCN(Cc2cccc(Cl)c2)CC1 (configuration not stated)	none
Cc1cccc(OCC(=O)N2CCN(Cc3ccccc3Cl)CC2)c1	MITF primary 66 | MITF inh conf inactive | AlphaScreen intf2 inactive
Cc1cccc(OCC(=O)N2CCN(Cc3ccncc3)CC2)c1	MITF primary 72.8 | MITF inh conf inactive | AlphaScreen intf2 inactive
Cc1cccc(CN2CCN(C(=O)COc3ccc(Cl)cc3)CC2)c1	none
O=C(Nc1ccccc1)C(Cl)(Cl)Cl	none
O=C1NC(=S)N(c2ccc(F)cc2)C(=O)/C1=C/c1ccco1	MITF primary 63
O=C1NC(=S)NC(=O)C1=Cc1ccc(-c2ccc(Cl)c(C(=O)O)c2)o1	MITF primary 69
COC(=O)Nc1nc2ccccc2[nH]1	TEAD-YAP block 35
Cc1ccc(C2=CCN(CC(=O)NC(C)C)CC2)o1	none
CCOC(=O)c1c(CN2CCCC2)n(Cc2ccccc2)c2cc(Br)c(O)cc12	none
O=C1NC(=O)N(c2cccc3ccccc23)C(=O)/C1=C\c1ccco1	MITF primary 78
CN1/C(=C/C=C2C(=O)NC(=S)NC2=O)C(C)(C)c2ccccc21	none
CCN1CCN(Cc2cccc(Cl)c2)CC1	none
CC(C)N1CCN(Cc2ccncc2)CC1	MITF primary 81.8 | MITF inh conf inactive | AlphaScreen intf2 inactive
CC(=O)c1ccc(-c2ccc(C=C3C(=O)NC(=S)NC3=O)o2)cc1	none
CN1CCN(Cc2cc(F)ccc2F)CC1	MITF primary 69 | MITF inh conf inactive | AlphaScreen intf2 inactive
O=C(COc1ccc(F)cc1)N1CCN(Cc2ccccc2)CC1	none
CCOC(=O)C1=C(c2ccccc2)OC(N)=C(C#N)C12C(=O)N(CC(N)=O)c1ccccc12 (configuration not stated)	none
CSc1ccc(CN2CCN(C(=O)COc3ccc(Cl)cc3)CC2)cc1	none
O=C(CN1C(=O)CN=C(c2cccs2)c2c1sc1c2CCC1)NCc1cccs1	none
O=C(CN1CCCCCC1)c1ccccc1	none
C=CCOC(=O)C1=C(N)OC(C)=C(C(=O)OC(C)(C)C)C12C(=O)Nc1ccccc12 (configuration not stated)	none
CCN(CC)P1(=S)OC(c2ccc([N+](=O)[O-])cc2)=Nc2c1c(C)nn2CCC#N (configuration not stated)	none
CCc1ccc(NC(=O)CCc2nc(C3=CCN(C)CC3)no2)cc1	MITF primary 65 | MITF inh conf 48 | AlphaScreen DR inactive | AlphaScreen intf2 inactive
CCc1ccc(CN2CCN(Cc3cccc(C)c3)CC2)cc1	none
Cc1[nH]c2c(Cl)c(Cl)ccc2c1CCN	none
O=C(Nc1ccc(Cl)c(Cl)c1)N1C[C@H]2C[C@@H](C1)c1cccc(=O)n1C2	none
COc1ccc(OCC(=O)N2CCN(Cc3cccc(Br)c3)CC2)cc1	MITF primary 63.8 | MITF inh conf inactive | AlphaScreen intf2 inactive
CC(C)N1CCN(Cc2ccccc2Br)CC1	MITF primary 51 | MITF inh conf inactive | AlphaScreen intf2 inactive
Cc1ccccc1CN1CCN(c2ccc(Cl)cc2)CC1	none
CCN1CCN(Cc2cccc(F)c2)CC1	none
Fc1cccc(CN2CCN(Cc3ccccc3)CC2)c1	MITF primary 63.5 | MITF inh conf inactive | AlphaScreen intf2 inactive
CCN1CCN(Cc2ccc(NC(=O)CCc3nc(C4=CCN(C)CC4)no3)cc2)CC1	FBW7 activator 3.9, MITF primary 59 | MITF inh conf 63 | AlphaScreen intf2 42
O=C(NC(O)C(Cl)(Cl)Cl)c1cccs1 (configuration not stated)	none
COc1ccc(OCC(=O)N2CCN(Cc3ccccc3C)CC2)cc1	MITF primary 53.9 | MITF inh conf inactive | AlphaScreen intf2 inactive
COc1ccccc1CN1CCN(Cc2cccc(C)c2)CC1	MITF primary 69 | MITF inh conf inactive | AlphaScreen intf2 inactive
Cc1ccc(CC(=O)N2CCN(Cc3ccc4c(c3)OCO4)CC2)cc1	none
Cc1ccc(C)c(CN2CCN(C)CC2)c1	MITF primary 62 | MITF inh conf inactive | AlphaScreen intf2 inactive
CCC(C)N1CCN(Cc2cc(OC)ccc2OC)CC1 (configuration not stated)	MITF primary 57 | MITF inh conf inactive | AlphaScreen intf2 inactive
N#CC1=C2SCC(O)(c3ccco3)N2C(=O)CC1c1ccccc1F (configuration not stated)	TEAD-YAP block 41
Cc1ccccc1CN1CCN(C)CC1	none
CCOC(=O)N1CCC(NC(=O)CCc2nc(C3=CCN(C)CC3)no2)CC1	MITF primary 53 | MITF inh conf 35 | AlphaScreen DR inactive | AlphaScreen intf2 inactive
